Experimental data published in PubChem BioAssay AID1259313 (Sanford-Burnham Center for Chemical Genomics, 2017).
Among all 340,000 compounds or so, about 8,500 (2.5%) were called active.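 How the source made its calls: active means melting temperature shift of at least 10% of the positive control shift, at one fixed dose; inactive means the rest.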 This excerpt belongs to a sample that is enriched for actives.

system: Glutamate receptor ionotropic, NMDA 3A (GRIN3A) ligand-binding domain; experiment: NR3A LBD thermal stabilization by compounds – biophysical, differential scanning fluorimetry, uHTS, primary screen (AID 1259313); conditions: at 25 µM, active compounds read high, 0% = protein alone, 100% = glycine-bound protein

Compound	Tm shift relative to glycine control
CC(=O)C1=C(C)NC(C)=C(C(C)=O)C1c1cn(-c2ccccc2)nc1-c1cccs1	-4.58% (inactive)
COc1ccc(/C=N/Nc2cc(N3CCOCC3)nc(C)n2)c(OC)c1	-3.16% (inactive)
O=C(Nc1ccncc1)c1cc2ccccc2o1	-15% (inactive)
COC(=O)c1ccccc1NC(=O)Cc1ccccc1OC	-0.63% (inactive)
Cc1ccc(-c2cn(S(=O)(=O)c3cccc([N+](=O)[O-])c3)nc2N)cc1	23.9% (active)
O=C(COC(=O)COc1ccccc1F)Nc1cccc(S(=O)(=O)N2CCCCC2)c1	-3.69% (inactive)
O=C(NN=Cc1ccccc1)c1ccccc1	3.44% (inactive)
O=C(CN1CCN(C(=S)NC2CCCC2)CC1)Nc1ccc(Oc2ccccc2)cc1	-2.87% (inactive)
COc1ccc(NC(=O)Nc2ccc3nsnc3c2)cc1	33.6% (active)
O=S(=O)(Nc1ccc2cn[nH]c2c1)c1ccccc1	-1.96% (inactive)
CCOCCCNC(=O)Cc1cc(=O)[nH]c(=O)[nH]1	-1.66% (inactive)
COC1=CC(=O)OC(c2ccc(OC)cc2)C1 (centres undefined)	3.44% (inactive)
FC(F)(F)c1nnc2ccc(N3CCN(c4ccccc4)CC3)nn12	-3.49% (inactive)
O=C(/C=C\c1ccc2c(c1)OCO2)NC1(C(=O)Nc2ccc3c(c2)OCCO3)CCCCC1	-13.2% (inactive)
COc1cc(/C=N/O)cc(Br)c1OS(=O)(=O)c1ccc(C)cc1	-0.94% (inactive)
CC(C)NC(=O)CCCn1c(=S)[nH]c2cc3c(cc2c1=O)OCO3	-1.68% (inactive)
CCc1cc(-c2nnc(SCC(=O)NC3CC3)n2C)cs1	-0.41% (inactive)
Cc1nn(C)c(Cl)c1CN1CCC(Oc2ccc(C(=O)N3CCCC3)cc2)CC1	12.6% (active)
O=c1ccn(Cc2ccccc2Cl)cc1	0.42% (inactive)
O=C(N/N=C/c1ccc(OCc2ccccc2)cc1)c1ccc(O)cc1	28.3% (active)
CO[C@@H]1[C@@H](OC(N)=O)[C@@H](O)C(Oc2ccc3c(O)c(NC(=O)c4ccc(O)c(CC=C(C)C)c4)c(=O)oc3c2C)OC1(C)C (some centres undefined)	-12.2% (inactive)
COc1ccc(Cl)cc1NC(=O)NC(C)C(C)(C)C (centres undefined)	-7.8% (inactive)
Cc1ccc2[nH]cc(CCNC(=O)C3CCCCC3)c2c1	1.08% (inactive)
COc1cccc(CC2(CO)CCCN(Cc3nc(-c4cccs4)oc3C)C2)c1 (centres undefined)	-1.72% (inactive)
Cc1ccc(S(=O)(=O)N2CCN(CC(=O)N/N=C/c3cc([N+](=O)[O-])ccc3Cl)CC2)cc1	19.9% (active)
CCCCn1c(SCc2ncc(-c3ccccc3)o2)nc2cc(S(N)(=O)=O)ccc21	-10.6% (inactive)
Cc1ccc(C)c(NC(=S)NNC(=S)Nc2ccc(C(C)C)cc2)c1	12.8% (active)

Compound	Tm shift relative to glycine control
C#CCOCCOCCOCCNc1nc(N2CCN(C(=O)CCCCCCCCCCNC(=O)[C@H]([C@@H](C)CC)n3cc(CCCCN=C(N)N)nn3)CC2)nc(N2CCN(C(=O)CCCCCCCCCCNC(=O)[C@H](CO)n3cc(CCCSC)nn3)CC2)n1	17% (active)
Cc1cccc(/C=N/NC(=O)CNc2cccc3ccccc23)n1	4.98% (inactive)
COC(=O)c1cn(CC(=O)NCc2cccs2)c2ccccc12	11.7% (active)
CC(C)N1CCC(=NNc2ccc([N+](=O)[O-])cc2S(=O)(=O)N2CCOCC2)CC1	0.15% (inactive)
COc1ccc(-c2noc(C(C)NS(=O)(=O)c3ccc(NC(C)=O)cc3)n2)cc1 (centres undefined)	-8.89% (inactive)
Cc1cccc(N(C(=O)c2csnn2)C(C(=O)NCc2ccccc2)c2ccncc2)c1 (centres undefined)	-0.09% (inactive)
COc1ccc(CCNC(=O)CN2C(=O)CCSc3ccccc32)c(OC)c1	-7.1% (inactive)
CCOc1ccc(S(=O)(=O)N/N=C(\C)c2ccc(Cl)c(Cl)c2Cl)cc1	16.2% (active)
C#CCOCCOCCOCCNc1nc(N2CCN(C(=O)CCCCCCCCCCNC(=O)Cn3cc(CCCCCN)nn3)CC2)nc(N2CCN(C(=O)CCCCCCCCCCNC(=O)[C@H](CO)n3cc(CCCSC)nn3)CC2)n1	14.2% (active)
CCOC(=O)c1ccccc1NC(=O)CSc1nc2c(sc(=S)n2CC)c(=O)[nH]1	2.58% (inactive)
O=C(CCNC(=O)Cn1ccc2ccccc2c1=O)NCCC1=CCCCC1	-1.72% (inactive)
COC(=O)C(NS(=O)(=O)c1ccc(F)cc1)c1ccccc1 (centres undefined)	0% (inactive)
CC(=O)C(CC(=O)N1CCCC1)C(=O)Nc1ccc(Cl)cc1 (centres undefined)	-1.13% (inactive)
Cc1nc2nc(SCC(=O)c3ccccc3)[nH]c2cc1Br	-9.38% (inactive)
Cc1ccc(S(=O)(=O)NCC(=O)N(CC(=O)NCC2CCCO2)c2cccc(F)c2)cc1 (centres undefined)	-1.71% (inactive)
Nc1cc(=O)nc(SCc2ccccc2)n1Cc1ccco1	10.8% (active)
COc1ccc(/C=N/NC(=O)Nc2ccc3nsnc3c2)c(OC)c1	-2.88% (inactive)
O=C(c1cnn(-c2ccc(Cl)cc2)c1)c1ccccc1O	-2.84% (inactive)
O=C(NCCCN1CCOCC1)c1cc2c(s1)CCC2	1.5% (inactive)
Cc1cccc(C(=O)Nc2ccc(C(=O)/C=C/c3cccs3)cc2)c1	29.2% (active)
CCOc1ccc(N2C(=O)CC(N(CCc3ccc(OC)c(OC)c3)C(=S)Nc3ccccc3)C2=O)cc1 (centres undefined)	14.8% (active)
CC(C)Oc1ccc(/C=C(\NC(=O)/C=C/c2ccco2)C(=O)NCCc2nc3ccccc3[nH]2)cc1	-0.09% (inactive)
CC(C)(C)C(=O)Nc1ccc(-c2cn3cccnc3n2)cc1	-0.98% (inactive)
CC(C)(C)C(=O)Nc1ccc(C(=O)N/N=C/c2ccccc2OC(=O)c2ccc(Cl)cc2Cl)cc1	2.16% (inactive)
O=C(O)C1CCCCC1C(=O)N1CCN(S(=O)(=O)c2ccc(F)cc2)CC1 (centres undefined)	14.4% (active)
Cc1ccc(S(=O)(=O)N2CCCCC2)cc1NC(=O)[C@@H]1CCCN1C(=O)c1cccs1	-0.43% (inactive)
Cc1ccc(CC2C(=O)N(c3ccc(F)cc3)C(=O)C2C)cc1 (centres undefined)	1.55% (inactive)

Compound	Tm shift relative to glycine control
CCCCCCCCCCOC(=O)Cn1c(COc2ccc(C)cc2)[n+](C)c2ccccc21	-408% (inactive)
Cc1ccc(S(=O)(=O)N(C)c2nc3ccccc3n3c(C(C)C)nnc23)cc1	1.79% (inactive)
Cc1ccc(CNC(=O)[C@@H](NC(=O)Cc2ccccc2)C(C)C)cc1	-6.13% (inactive)
Cc1ccccc1NC(=O)c1cc(S(=O)(=O)Nc2cccc(C(=O)O)c2)ccc1Cl	0% (inactive)
CCOc1ccc(NC(=O)CSc2nncn2C)cc1	-0.09% (inactive)
COc1cc(OC)c(C(=O)NNC(=O)c2ccc(NS(=O)(=O)c3cccs3)cc2)cc1OC	0.08% (inactive)
CC(C)c1nnc(NC(=O)C2CC(=O)N(CCc3ccc(F)cc3)C2)s1 (centres undefined)	-0.27% (inactive)
Cc1ccc(NC(=O)COc2ccc(-n3ccnc3)cc2)cc1Cl	-10.8% (inactive)
Cc1ccc(S(=O)(=O)N2CCN(CC(=O)N/N=C/c3ccc(Br)s3)CC2)cc1	0.82% (inactive)
FC(F)(F)c1ccc(-c2cccc3c2C2CC3CCN2Cc2ccccc2)cc1 (centres undefined)	0.87% (inactive)
N#CCOc1ccc(C2=NO[C@@H]3[C@@H]4C[C@@H]([C@H]5C(=O)N(c6ccc7c(c6)OCO7)C(=O)[C@@H]45)[C@H]23)cc1	-1.3% (inactive)
CC(Oc1ccc(Cl)cc1Cl)C(=O)/C=C/N(C)C (centres undefined)	-0.27% (inactive)
CCOC(=O)C1=CN(Cc2ccc(Br)cc2)S(=O)(=O)NC1C (centres undefined)	-0.08% (inactive)
CCCCN(C)C(=O)C1CCN(Cc2ccccn2)CC1	1.37% (inactive)
COC(=O)c1cn(C)c2ccc(S(=O)(=O)N3CC(C)CC(C)C3)cc2c1=O (centres undefined)	1.34% (inactive)
NC(=O)C1(Nc2ccc(-c3ccccc3)cc2)CCCC1	2.37% (inactive)
CC(=O)NC(=S)Nc1ccc(NC(=O)c2cccnc2)cc1	2.02% (inactive)
Cc1nc(SCc2ccc(F)cc2)c([N+](=O)[O-])[nH]1	13.7% (active)
Cc1c(Cl)cccc1NC(=O)CC1SC(=NCC2CCCO2)NC1=O (centres undefined)	-1.26% (inactive)
Cc1ccc(Oc2nc3ccccc3n3c(C)nnc23)cc1	12.7% (active)
CC(C)c1ccc(C=NNc2ccc([N+](=O)[O-])cn2)cc1	-2.51% (inactive)
Cn1nc(C(=O)OCC(=O)N(Cc2ccccc2)C(C)(C)C)c2ccccc2c1=O	0.45% (inactive)
COc1ccc(/C=C/C(=O)OCC(=O)Nc2cccc(Oc3ccccc3)c2)c(OC)c1	1.79% (inactive)
COc1ccc(CCNC(=O)CSc2nnc3ccc(-c4ccncc4)nn23)cc1	-0.92% (inactive)
COc1ccc(CCN2CC(C(=O)OCC(=O)NCc3ccccc3Cl)CC2=O)cc1OC (centres undefined)	-0.25% (inactive)
